Bioassay records deposited in PubChem by National Center for Advancing Translational Sciences (NCATS).
An excerpt weighted towards active compounds, which were near 14% of everything screened.
Pf growth 96h: inhibits malaria parasite growth, 96 h | P. falciparum luciferase reporter growth, 96 h | Potency, µM (highest dose often 28.7 µM), for the others: top-dose activity change, negative = inhibition, most hits filed as inhibitors | 320,000 compounds, 6.9% hits | AID 504834; further: potency means the concentration at half of the fitted maximal effect
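P. falciparum expressing integrated firefly luciferase, in erythrocytes at 2% hematocrit, 0.05% parasitemia, incubated with compounds 96 h at 37 C, 5% CO2. Growth inhibition read as loss of luminescence; two-generation exposure targets delayed-death apicoplast inhibitors.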
Pf growth 48h: P. falciparum growth inhibition at 48 hours (one generation) | Potency, µM (top dose mostly 28.7 µM), for inactives: top-dose activity change, negative = inhibition, hits mostly inhibitors | 310,000 compounds, 5.9% hits | P. falciparum luciferase growth in erythrocytes, 48 h; further: potency means the concentration at half of the fitted maximal effect
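Compounds are pin-transferred into medium, infected erythrocytes (2% hematocrit, 0.1% parasitemia final) are added, and plates sit one parasite generation at 37 C in 5% CO2. Detection reagent is then added and luminescence measured.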
Sm TGR block: blocks Schistosoma mansoni thioredoxin glutathione reductase | Q962Y6 | purified TGR, DTNB reduction, TNB absorbance 405 nm | Potency, µM (top dose mostly 114 µM), for inactives: at the highest dose activity change, negative = inhibition, usual class: inhibitors | 360,000 compounds, 3% hits; further: potency means the concentration at half of the fitted maximal effect; nearly all actives have a fitted effect of over 60% in size
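First, TGR (20 nM dispensed) and NADPH were mixed with compound. Second, a 15 min room-temperature incubation followed. Third, further NADPH and then DTNB were added to start the reaction. Finally, TNB absorbance was monitored kinetically.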
Giardia FBPA inh: inhibitors of Giardia lamblia fructose-1,6-bisphosphate aldolase. AID 2451. 290,000 compounds, 0.71% hits. purified Giardia FBPA. A8B2U2. Potency, µM (top dose mostly 59.6 µM), for the others: at the top dose activity, negative = inhibition, actives largely listed as inhibitors; further: potency means the concentration at half of the fitted maximal effect; nearly all actives have a fitted effect of over 55% in size
Target sequence (A8B2U2 whole entry, looked up): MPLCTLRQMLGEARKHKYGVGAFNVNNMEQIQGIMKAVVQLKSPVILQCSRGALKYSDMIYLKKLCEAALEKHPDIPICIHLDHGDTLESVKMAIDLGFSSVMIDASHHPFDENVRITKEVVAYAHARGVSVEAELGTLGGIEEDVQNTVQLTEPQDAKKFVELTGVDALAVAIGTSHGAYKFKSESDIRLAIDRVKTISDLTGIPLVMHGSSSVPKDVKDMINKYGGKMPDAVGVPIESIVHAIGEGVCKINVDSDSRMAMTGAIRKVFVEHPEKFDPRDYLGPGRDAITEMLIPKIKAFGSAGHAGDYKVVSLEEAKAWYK
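40 nM FBPA preincubated 10 min at RT with compound (up to 57.5 uM final), then substrate plus GAPDH/TPI/NAD/arsenate coupling and diaphorase/resazurin added. Fluorescence read after 20 min at RT, 525/598 nm.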
HCMV inh: blocks human cytomegalovirus replication; HFF cells, HCMV-luciferase reporter, 72 h; stronger effect = lower value; activity change, negative = inhibition, % at 57.5 µM; 410,000 compounds, 4.5% hits; AID 1259415; in the data active means activity change below about -60%; inconclusive means no clear call, values can overlap the other calls; inactive means above about -39%
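Compounds were evaluated in HFFs infected with an HCMV luciferase reporter virus (MOI 1 PFU/cell). Luciferase in lysates collected 72 h post infection served as the replication measure.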
An asterisk follows results filed as active; ? = inconclusive; · = no result given; ! = not confirmed by another sample. Unless noted, the call rests on the fitted dose curve; in most records, active means well fitted curve in the direction sought with a large enough effect; inconclusive means small, poorly fitted or top-dose-only effect, or another doubt; inactive means no such curve, though single readings can be large; an effect the other way counts as inactive or inconclusive. On the % scale 0 is the no-effect control and ±100 the full control effect.

SMILES | Pf growth 96h | Pf growth 48h | Sm TGR block | Giardia FBPA inh | HCMV inh
O=S(=O)(c1ccccc1)N1[C@@H]2CC[C@@H](C2)[C@H]1c1nc2c(OCC3CCOCC3)cccc2[nH]1 | · | · | · | · | 0.9
COC(=O)C1C(=O)N(S(=O)(=O)c2ccc([N+](=O)[O-])cc2)c2ccccc21 (centres undefined) | · | · | · | · | 26.8
COc1ccc(Cn2nnnc2C(c2cc3cc(C)cc(C)c3[nH]c2=O)N2CCOCC2)cc1 (centres undefined) | -89.7% | 1.0% | ? | -0.4% | 11.7
CC(=O)Nc1ccc2c3c(cccc13)CC2 | · | · | · | · | 44.0
CN(C)c1ncc2ncc(=O)n(C)c2n1 | · | · | · | -8.2% | ·
COC(=O)c1c(-c2c(Cl)cccc2Cl)noc1NC(=O)NN1CCOCC1 | 1.31µM* | 13.1µM* | 2.7% | -7.4% | 16.1
CS(=O)(=O)c1ccc(Cl)c(NC(=O)COC(=O)CCCN2C(=O)c3cccc4cccc(c34)C2=O)c1 | 18.5% | -16.8% | -1.7% | · | -21.0
C[C@H](NC(=O)/C(C#N)=C/c1ccc(O)c(O)c1)c1ccccc1 | · | · | · | -6.5% | ·
COC(=O)C(c1ccc(Br)cc1)(c1cn(C)c2ccccc12)C(Nc1ccccc1)c1ccccc1 (centres undefined) | · | · | · | · | -79.3*
COC(=O)C[C@H]1C[C@H]2c3cc(NC(=O)C4CCC4)ccc3O[C@H]2[C@H](CO)O1 | · | · | · | · | -21.2
COc1ccc(-n2c(CCC(=O)O)ccc2-c2ccc(F)cc2)c(OC)c1 | 33.4% | 18.8% | 44.7µM* | -7.5% | 42.7
COC(=O)[C@H](CC(C)C)N(Cc1ccccc1)S(=O)(=O)N(Cc1ccccc1)[C@@H](CC(C)C)C(=O)OC | · | · | · | · | -68.7*
O=C(CSc1n[nH]c(=O)[nH]c1=O)c1ccccc1 | · | 0.5% | -0.6% | -27.3% | -66.6*
CNC(=O)C(=O)NCC1OCCN1S(=O)(=O)c1ccc(C)cc1 (centres undefined) | 22.1% | 6.6% | -6.2% | · | -34.2
Cc1cc2cc(CCNC(=O)c3cccs3)c(=O)[nH]c2cc1C | -15.4% | 70.0% | -16.0% | 3.7% | -99.4*
CCn1cc2nc(SCc3ccc(F)cc3)n(CCc3ccccc3)c(=O)c2n1 | · | · | 7.5% | · | -21.4
CCCCN(C(=O)c1cccc(S(=O)(=O)N(C)c2ccc(C)cc2)c1)c1c(N)n(CCCC)c(=O)[nH]c1=O | ? | 0.37µM* | 8.4% | · | -30.3
CN(Cc1ccco1)S(=O)(=O)c1nnc(NC(=O)c2cccc(Cl)c2)s1 | 39.7% | 24.5% | 7.94µM*! | · | 55.7
CC(C(=O)NCc1ccccc1Cl)N1C(=O)c2ccccc2C1=O (centres undefined) | -0.2% | 3.0% | 1.3% | · | -1.9
Cc1oc2c(CN3CCOCC3)c(O)ccc2c(=O)c1-c1ccc(Cl)cc1 | 9.28µM* | ? | 4.3% | 0.1% | ?
CCSc1nc2ccccc2n1C(=O)/C=C\c1ccc(OC)c(OC)c1 | ? | ? | -11.7% | -3.6% | -97.9*
Cc1cccc(NC(=O)c2ccc(S(=O)(=O)N3CCC(C)CC3)cc2)n1 | ? | ? | -21.7% | · | -76.6*
CCCS(=O)(=O)c1nc(S(=O)(=O)c2ccc(C)cc2)c(N2CCC3(CC2)OCCO3)s1 | ? | -16.4% | 2.1% | · | -35.2
COc1ccc(-c2cc3nc(C4CCN(C(=O)OC(C)(C)C)CC4)c(C(=O)O)cn3n2)cc1 | 15.8% | 1.31µM* | 0.0% | 27.6% | 23.0
CCOc1ccc(Nc2oc(-c3ccc(COc4ccc(OC)cc4)o3)nc2C#N)cc1 | · | · | 1.8% | · | -80.9*
Cc1ccc2cc(CCNC(=O)c3ccc(S(=O)(=O)N4CCOCC4)cc3)c(=O)[nH]c2c1C | 11.7µM* | ? | -1.4% | 6.7% | 46.4
Cc1ccccc1C1(CCN2CCCCC2)CCOC(C)(C)C1 (centres undefined) | ? | -12.1% | -13.8% | -4.2% | -35.8
Cn1c(-c2ccc(Br)o2)nc2ccccc21 | 244.2% | 177.6% | 17.8µM* | -11.1% | 89.7
CCC(=O)NC[C@H](Cc1ccc(OCCc2nc(-c3ccccc3)oc2C)cc1)N/C(C)=C\C(=O)c1ccc(C(F)(F)F)cc1 | · | · | · | -21.1% | ·
NC1=NC[C@H](Cc2ccc(O)cc2)N1CCc1cc(C(F)(F)F)cc(C(F)(F)F)c1 | 2.08µM* | 5.22µM* | -1.0% | 11.7% | -25.9
